This is an account of results in PubChem BioAssay AID739 (SRMLSC, 2007).

The campaign covered roughly 98,000 compounds. About 880 (0.9%) were called active. Rule as the data show it: active = inhibition above about 30%; inactive = the rest. Many of the other results were omitted from the sample, so actives are more common in it than they were.

A short description of this assay: phenotypic screen on post-Golgi transport, primary screen (AID 739).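 Also: yeast cells grown in 1536-well plates; yeast grown about 18 h at 30C before absorbance read.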 Particulars: post-Golgi transport phenotypic cell assay; at 10 µM; hits give high values.
What is called inhibition is the relative decrease from the control value, in per cent. `CC(NC(=O)CSc1nc2c(cc1C#N)CN(C)CC2)c1ccccc1` (stereo not given): the inhibition is 60.2% (active).

As for `COc1cccc(OCC(O)CN2CCN(CCO)CC2)c1` (stereo not given), the inhibition is 3.01% (inactive).

For `CC(=O)NNc1cc(=O)c2c(=O)n(C)c(=O)n(C)c2[nH]1`, the inhibition is 9.45% (inactive).

`CCCCN=C1N/C(=C\c2ccco2)C(=O)N1c1ccccc1`: the inhibition was 1.56% (inactive).

In the case of `CCOc1cccc(C(=O)Nc2cnn(Cc3ccccc3)c2)c1`, the inhibition is 7.09% (inactive).

With `NC(=O)N1CCCC1C(=O)Nc1ccc(Cl)c(Cl)c1` (stereo not given), the inhibition was -3.91% (inactive).

`COc1cc(OC)c(NC(=O)c2ccc(Br)o2)cc1Cl`: the inhibition was 6.31% (inactive).

Consider `COc1ccc(NC(=O)Nc2ccc3nc(C)c(C)nc3c2)cc1`, for which the inhibition was -7.69% (inactive).

Turning to `Cc1cc(N/C=C\C(=O)c2ccc(Cl)c(Cl)c2)no1`, the inhibition was -4.69% (inactive).

On to `O=C(Nc1ccc(Cl)cc1)c1cc2nc(C3CC3)cc(C(F)(F)F)n2n1`, for which the inhibition was 12% (inactive).

`COc1ccc2[nH]cc(/C=C(/C#N)S(=O)(=O)c3ccccc3)c2c1`: the inhibition is -4.52% (inactive).

For the molecule `COCCNS(=O)(=O)c1cc(Br)ccc1OC`, the inhibition is 8.12% (inactive).

Regarding `Cc1ccc(S(=O)(=O)NCC(=O)N(CC(=O)NC(C)(C)C)Cc2cccs2)cc1`, the inhibition was -2.77% (inactive).

`Cc1ccccc1OCC(=O)Nc1ccc(N2CCN(C(=O)C(C)C)CC2)c(Cl)c1`: the inhibition was -4.22% (inactive).

In the case of `c1ccc2[nH]c(-c3nc4ccccc4[nH]3)nc2c1`, the inhibition was 30.1% (active).

On to `Cn1c(-c2sc3cc(C(F)(F)F)cnc3c2-c2ccccc2)n[nH]c1=S`, for which the inhibition is -3.98% (inactive).

As to `COC(=O)C1C(=O)NCC1c1ccc(C)cc1` (stereo not given), the inhibition was -3.77% (inactive).

For the molecule `CCOC(=O)/C(=C\c1ccc([N+](=O)[O-])cc1)C(=O)c1cc(C(C)=O)c(Nc2ccccc2)s1`, the inhibition is 64.9% (active).

`O=C(COc1ccc(Br)cc1F)NC1CCN(Cc2ccccc2)CC1`: the inhibition was 95.3% (active).

For `Clc1ccc(C2CC(c3cccs3)n3ncnc3N2)cc1Cl` (stereo not given), the inhibition is 1.99% (inactive).

On to `COC(=O)c1ccc(CSc2nncn2C)cc1`, for which the inhibition is 1.45% (inactive).

For `CCCc1ccc(OCC(=O)NNC(=S)NC(=O)c2ccco2)cc1`, the inhibition is 27.3% (inactive).

For `CCOc1ccc(C(=O)NCCCN2CCCC2=O)cc1`, the inhibition is 11.5% (inactive).

`O=C(c1cccnc1NCc1ccccc1)N1CCOCC1`: the inhibition is -0.34% (inactive).

Consider `O=C(COC(=O)c1ccccc1NC(=O)c1ccco1)Nc1ccc2c(c1)OC(F)(F)O2`, for which the inhibition is -2.04% (inactive).

On to `CCn1c2ccccc2c2cc(NC(=S)N3CCOCC3)ccc21`, for which the inhibition was 8.17% (inactive).

As for `CCOC(=O)c1cc2c(ccn2C)n1CC(=O)N1CCC(C)CC1`, the inhibition was 1.25% (inactive).

For `CCOC(=O)c1cc2cc(C)ccc2[nH]1`, the inhibition was 39.6% (active).

Regarding `CCOC(=O)N1CCC(Nc2c(NCCCN3CCN(CC)CC3)c(=O)c2=O)CC1`, the inhibition is -3.44% (inactive).

Consider `CCOc1ccc(N(CC(=O)NC2CCCCCC2)S(=O)(=O)c2c(C)[nH]c(=O)[nH]c2=O)cc1`, for which the inhibition is -2.87% (inactive).

For `CCOc1ccccc1Oc1cn[nH]c1-c1ccc(OC)cc1O`, the inhibition was 80.9% (active).

`COc1ccccc1CSc1nc2ccccc2[nH]1`: the inhibition was 1.93% (inactive).

For the molecule `COc1cc(/C=N/O)cc(Br)c1OS(=O)(=O)c1ccc(C)cc1`, the inhibition was 2.99% (inactive).

Take `Cc1cc(C)c2nc(NC(=O)C3CCCO3)sc2c1` (stereo not given): the inhibition is -4.03% (inactive).

For `CCC(=O)c1ccc(OCC(O)CN2CC(C)OC(C)C2)cc1` (stereo not given), the inhibition was 2.21% (inactive).
